Laboratory results as given in PubChem BioAssay (NCI).
Compounds without any hit were thinned out: in the full panel of roughly 83,000, 20% have a hit.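 Interpretation: 100, growth as untreated; towards 0, rising growth inhibition; 0, no net growth; 0 to -100, cell death. Compounds scoring below 10 were considered active.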 Values without a mark were called inactive. Activity calls are given as the source filed them.

What was measured:
Assay in all cases: NCI-60 one-dose screen, 48 h (100 = growth as untreated, 0 = no growth, -100 = all killed)
Settings in all cases: 10 µM unless noted
MOLT-4 leukemia = system: MOLT-4 leukemia
SR leukemia = system: SR leukemia
RPMI-8226 leukemia = system: RPMI-8226 leukemia
OVCAR-8 ovarian = system: OVCAR-8 ovarian
OVCAR-5 ovarian = system: OVCAR-5 ovarian
OVCAR-4 ovarian = system: OVCAR-4 ovarian
SK-OV-3 ovarian = system: SK-OV-3 ovarian
IGROV1 ovarian = system: IGROV1 ovarian
OVCAR-3 ovarian = system: OVCAR-3 ovarian
HS 578T breast = system: HS 578T breast
NCI/ADR-RES ovarian = system: NCI/ADR-RES ovarian
T-47D breast = system: T-47D breast
BT-549 breast = system: BT-549 breast
MDA-MB-435 melanoma = system: MDA-MB-435 melanoma
SW-620 colon = system: SW-620 colon
MCF7 breast = system: MCF7 breast
HCT-116 colon = system: HCT-116 colon
HCC-2998 colon = system: HCC-2998 colon
KM12 colon = system: KM12 colon

SMILES	growth (MOLT-4 leukemia)	growth (SR leukemia)	growth (RPMI-8226 leukemia)	growth (OVCAR-8 ovarian) [%]	growth (OVCAR-5 ovarian) [%]	growth (OVCAR-4 ovarian) [%]	growth (SK-OV-3 ovarian) [%]	growth (IGROV1 ovarian)	growth (OVCAR-3 ovarian) [%]	growth (HS 578T breast) [%]	growth (NCI/ADR-RES ovarian) [%]	growth (T-47D breast) [%]	growth (BT-549 breast) [%]	growth (MDA-MB-435 melanoma)	growth (SW-620 colon)	growth (MCF7 breast)	growth (HCT-116 colon)	growth (HCC-2998 colon)	growth (KM12 colon)
O=c1c2ccccc2nc(-c2ccccc2Cl)n1-c1nnc(C(F)(F)F)s1	3.92% (active)	-6.69% (active)	0.839% (active)	32.7	78.2	37.5	25.7	37.6%	18.7	26.7	11.6	43.5	22.3	57.8%	37.5%	21.4%	16.8%	17.6%	29.1%
COc1ccc2c(c1)c(-c1nc(-c3cn(C)c4ncccc34)cs1)cn2CCCCN1CCOCC1	-15.6% (active)	-5.63% (active)	-18.1% (active)	48.5	56.9	60.2	79.7	67.8%	50.8	18.8	59.6	64.5	76.8	-83.4% (active)	-77.1% (active)	15.1%	11.4%	7.68% (active)	-5.62% (active)
O=C(Cc1ccccc1)NC(O)C(Cl)(Cl)Cl (stereo not drawn)	96.1%	101%	104%	96.1	111	105	106	115%	124	124	107	110	96.8	109%	117%	93.1%	107%	110%	119%
CCOC(=O)C1C(C=C(C)C)C1(C)C (stereo not drawn)	85.1%	99.7%	96.9%	99.6	80.5	116	105	120%	103	115	99.1	115	104	102%	89.3%	112%	108%	96%	94.5%
Cc1cc(C(C)(C)C)ccc1O	99.5%	93.8%	105%	102	120	109	100	107%	105	99.8	98.3	103	109	111%	108%	101%	95.6%	106%	103%
O=C(O)C(F)F	102%	109%	114%	105	106	112	98.5	114%	115	96.2	113	96.6	117	102%	90.4%	97.1%	107%	123%	103%
COc1cc(/C=C\[N+](=O)[O-])ccc1OCc1ccccc1	1.1% (active)	-24.2% (active)	-45.6% (active)	52.9	98.5	85.3	91.4	7.94% (active)	19.9	42.9	69.2	49	37.2	20%	47.4%	9.62% (active)	1% (active)	-70.4% (active)	23.6%
